Experimental findings from ChEMBL document CHEMBL2218924, “A broad activity screen in support of a chemogenomic map for kinase signalling research and drug discovery” (Biochem J, 2013) are described below.

Experiment [1] addresses T1, Ephrin type-A receptor 3 (Homo sapiens) (UniProt P29320).
T1 sequence (whole entry): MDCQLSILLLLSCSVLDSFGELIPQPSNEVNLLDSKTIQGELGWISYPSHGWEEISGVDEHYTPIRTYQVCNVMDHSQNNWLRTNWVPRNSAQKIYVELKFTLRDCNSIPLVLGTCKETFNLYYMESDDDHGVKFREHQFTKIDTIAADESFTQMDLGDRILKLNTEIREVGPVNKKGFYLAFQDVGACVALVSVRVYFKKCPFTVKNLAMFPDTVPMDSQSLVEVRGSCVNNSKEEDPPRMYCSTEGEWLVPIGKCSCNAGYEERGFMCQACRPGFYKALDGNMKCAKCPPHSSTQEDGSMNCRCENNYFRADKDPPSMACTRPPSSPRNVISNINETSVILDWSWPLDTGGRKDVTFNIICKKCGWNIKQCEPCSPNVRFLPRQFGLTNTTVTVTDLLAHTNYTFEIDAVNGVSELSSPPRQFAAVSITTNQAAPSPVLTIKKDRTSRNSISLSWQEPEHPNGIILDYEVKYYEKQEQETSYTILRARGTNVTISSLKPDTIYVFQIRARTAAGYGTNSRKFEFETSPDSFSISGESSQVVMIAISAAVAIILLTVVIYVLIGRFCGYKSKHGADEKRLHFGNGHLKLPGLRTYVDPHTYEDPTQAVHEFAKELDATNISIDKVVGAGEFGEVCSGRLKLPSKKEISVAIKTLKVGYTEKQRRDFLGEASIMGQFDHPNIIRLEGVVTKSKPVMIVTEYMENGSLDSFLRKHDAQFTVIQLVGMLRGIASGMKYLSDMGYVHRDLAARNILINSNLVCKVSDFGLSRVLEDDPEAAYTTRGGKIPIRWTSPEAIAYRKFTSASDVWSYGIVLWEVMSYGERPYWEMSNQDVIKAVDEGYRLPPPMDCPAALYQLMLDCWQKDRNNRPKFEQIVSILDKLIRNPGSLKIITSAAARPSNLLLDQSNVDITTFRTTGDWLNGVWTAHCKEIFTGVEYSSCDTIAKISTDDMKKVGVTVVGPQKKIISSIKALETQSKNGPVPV
The note with it: at 10 µM.

Experiment [2] has as its target Ephrin type-A receptor 4 (Homo sapiens) (UniProt P54764). The note with it: at 1 µM.
Experiment [3] has the same target. The note with it: at 10 µM.
For experiment [4], the target named is Ephrin type-A receptor 5 (Homo sapiens) (UniProt P54756). The note with it: at 1 µM.
Experiment [5] has the same target. The note with it: at 10 µM.
Experiment [6] deals with Ephrin type-A receptor 7 (Homo sapiens) (UniProt Q15375). The note with it: at 1 µM.
Experiment [7] has the same target. The note with it: at 10 µM.
The target of experiment [8] is T2, Ephrin type-A receptor 8 (Homo sapiens) (UniProt P29322).
T2 sequence (whole entry): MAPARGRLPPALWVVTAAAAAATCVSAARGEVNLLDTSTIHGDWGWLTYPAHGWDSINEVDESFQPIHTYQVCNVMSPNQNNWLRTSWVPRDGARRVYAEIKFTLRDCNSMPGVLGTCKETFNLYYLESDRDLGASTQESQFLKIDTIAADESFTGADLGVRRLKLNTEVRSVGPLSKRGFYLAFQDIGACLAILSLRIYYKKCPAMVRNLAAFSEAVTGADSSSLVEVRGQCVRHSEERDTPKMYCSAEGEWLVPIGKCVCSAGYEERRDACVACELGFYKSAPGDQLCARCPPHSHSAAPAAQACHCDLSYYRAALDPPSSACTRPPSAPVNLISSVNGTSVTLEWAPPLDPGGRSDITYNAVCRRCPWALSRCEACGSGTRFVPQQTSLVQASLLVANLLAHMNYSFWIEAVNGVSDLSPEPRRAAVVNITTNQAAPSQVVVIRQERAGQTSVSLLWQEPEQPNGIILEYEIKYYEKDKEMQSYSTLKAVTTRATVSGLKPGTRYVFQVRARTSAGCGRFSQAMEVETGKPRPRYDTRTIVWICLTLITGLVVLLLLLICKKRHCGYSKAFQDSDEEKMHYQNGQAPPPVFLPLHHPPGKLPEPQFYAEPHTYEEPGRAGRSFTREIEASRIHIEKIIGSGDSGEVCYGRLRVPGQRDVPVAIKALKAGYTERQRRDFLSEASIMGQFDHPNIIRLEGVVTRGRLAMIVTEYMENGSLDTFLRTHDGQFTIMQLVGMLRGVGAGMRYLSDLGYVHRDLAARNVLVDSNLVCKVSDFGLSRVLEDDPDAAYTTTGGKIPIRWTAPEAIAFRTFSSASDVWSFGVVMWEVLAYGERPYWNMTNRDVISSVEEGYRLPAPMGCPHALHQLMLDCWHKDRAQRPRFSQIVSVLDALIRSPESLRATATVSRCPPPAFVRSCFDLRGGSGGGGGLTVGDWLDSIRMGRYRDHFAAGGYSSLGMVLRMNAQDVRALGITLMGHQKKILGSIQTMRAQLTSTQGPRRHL
The note with it: at 1 µM.

Experiment [9] addresses T2, Ephrin type-A receptor 8 (Homo sapiens). The note with it: at 10 µM.
Experiment [10] deals with T3, Ephrin type-B receptor 1 (Homo sapiens) (UniProt P54762).
T3 sequence (whole entry): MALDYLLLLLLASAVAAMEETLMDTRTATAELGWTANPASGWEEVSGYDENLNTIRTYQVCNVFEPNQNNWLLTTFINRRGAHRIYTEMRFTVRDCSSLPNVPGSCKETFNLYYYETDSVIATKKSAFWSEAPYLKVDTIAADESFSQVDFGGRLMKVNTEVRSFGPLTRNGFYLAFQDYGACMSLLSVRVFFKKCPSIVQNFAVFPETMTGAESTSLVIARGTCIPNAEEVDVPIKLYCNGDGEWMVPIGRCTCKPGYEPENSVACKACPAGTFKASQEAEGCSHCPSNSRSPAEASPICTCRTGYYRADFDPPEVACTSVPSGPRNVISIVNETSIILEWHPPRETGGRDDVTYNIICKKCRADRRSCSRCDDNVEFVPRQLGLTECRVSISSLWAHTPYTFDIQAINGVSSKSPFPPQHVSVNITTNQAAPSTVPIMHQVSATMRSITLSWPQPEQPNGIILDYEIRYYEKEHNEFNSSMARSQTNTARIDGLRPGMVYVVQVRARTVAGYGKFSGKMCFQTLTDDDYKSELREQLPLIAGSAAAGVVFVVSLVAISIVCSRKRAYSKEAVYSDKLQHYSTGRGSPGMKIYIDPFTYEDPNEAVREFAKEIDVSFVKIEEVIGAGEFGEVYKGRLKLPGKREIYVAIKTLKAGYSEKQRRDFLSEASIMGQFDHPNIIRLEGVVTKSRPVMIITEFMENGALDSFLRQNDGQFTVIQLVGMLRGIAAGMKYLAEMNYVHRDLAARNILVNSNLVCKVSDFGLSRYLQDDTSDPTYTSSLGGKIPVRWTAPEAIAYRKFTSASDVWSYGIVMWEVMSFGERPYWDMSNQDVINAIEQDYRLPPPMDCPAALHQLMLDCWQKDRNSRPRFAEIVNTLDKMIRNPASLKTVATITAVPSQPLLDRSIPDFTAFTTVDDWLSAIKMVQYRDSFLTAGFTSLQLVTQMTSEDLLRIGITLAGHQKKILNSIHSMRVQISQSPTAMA
The note with it: at 1 µM.

Chain of Ephrin type-A receptor 7 (Homo sapiens) (Q15375 28-998 limits assumed): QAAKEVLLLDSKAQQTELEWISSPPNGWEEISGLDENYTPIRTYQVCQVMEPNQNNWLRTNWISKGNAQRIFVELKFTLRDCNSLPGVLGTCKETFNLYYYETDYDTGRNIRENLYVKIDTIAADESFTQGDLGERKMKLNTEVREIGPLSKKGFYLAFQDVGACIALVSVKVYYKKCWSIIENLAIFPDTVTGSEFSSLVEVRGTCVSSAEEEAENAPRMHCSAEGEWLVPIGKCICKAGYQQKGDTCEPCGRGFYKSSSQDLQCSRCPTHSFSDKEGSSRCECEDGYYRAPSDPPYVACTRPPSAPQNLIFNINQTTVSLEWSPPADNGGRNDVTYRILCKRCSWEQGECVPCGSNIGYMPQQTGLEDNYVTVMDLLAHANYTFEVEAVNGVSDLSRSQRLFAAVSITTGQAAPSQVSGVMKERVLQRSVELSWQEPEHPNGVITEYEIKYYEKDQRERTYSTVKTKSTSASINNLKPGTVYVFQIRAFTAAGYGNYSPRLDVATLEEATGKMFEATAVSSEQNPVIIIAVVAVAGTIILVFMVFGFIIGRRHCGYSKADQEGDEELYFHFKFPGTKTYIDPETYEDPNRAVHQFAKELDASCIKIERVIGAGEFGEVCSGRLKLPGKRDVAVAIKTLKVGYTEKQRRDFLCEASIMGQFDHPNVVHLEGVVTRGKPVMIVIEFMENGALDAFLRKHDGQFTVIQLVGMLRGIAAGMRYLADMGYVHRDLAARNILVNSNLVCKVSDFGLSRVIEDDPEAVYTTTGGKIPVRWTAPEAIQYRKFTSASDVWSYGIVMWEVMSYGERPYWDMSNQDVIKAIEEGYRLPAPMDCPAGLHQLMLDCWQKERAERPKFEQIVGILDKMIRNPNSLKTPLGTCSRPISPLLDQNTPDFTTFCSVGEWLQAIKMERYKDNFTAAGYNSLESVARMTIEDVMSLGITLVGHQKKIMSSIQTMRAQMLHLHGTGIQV
Chain of Ephrin type-A receptor 4 (Homo sapiens) (P54764 whole entry): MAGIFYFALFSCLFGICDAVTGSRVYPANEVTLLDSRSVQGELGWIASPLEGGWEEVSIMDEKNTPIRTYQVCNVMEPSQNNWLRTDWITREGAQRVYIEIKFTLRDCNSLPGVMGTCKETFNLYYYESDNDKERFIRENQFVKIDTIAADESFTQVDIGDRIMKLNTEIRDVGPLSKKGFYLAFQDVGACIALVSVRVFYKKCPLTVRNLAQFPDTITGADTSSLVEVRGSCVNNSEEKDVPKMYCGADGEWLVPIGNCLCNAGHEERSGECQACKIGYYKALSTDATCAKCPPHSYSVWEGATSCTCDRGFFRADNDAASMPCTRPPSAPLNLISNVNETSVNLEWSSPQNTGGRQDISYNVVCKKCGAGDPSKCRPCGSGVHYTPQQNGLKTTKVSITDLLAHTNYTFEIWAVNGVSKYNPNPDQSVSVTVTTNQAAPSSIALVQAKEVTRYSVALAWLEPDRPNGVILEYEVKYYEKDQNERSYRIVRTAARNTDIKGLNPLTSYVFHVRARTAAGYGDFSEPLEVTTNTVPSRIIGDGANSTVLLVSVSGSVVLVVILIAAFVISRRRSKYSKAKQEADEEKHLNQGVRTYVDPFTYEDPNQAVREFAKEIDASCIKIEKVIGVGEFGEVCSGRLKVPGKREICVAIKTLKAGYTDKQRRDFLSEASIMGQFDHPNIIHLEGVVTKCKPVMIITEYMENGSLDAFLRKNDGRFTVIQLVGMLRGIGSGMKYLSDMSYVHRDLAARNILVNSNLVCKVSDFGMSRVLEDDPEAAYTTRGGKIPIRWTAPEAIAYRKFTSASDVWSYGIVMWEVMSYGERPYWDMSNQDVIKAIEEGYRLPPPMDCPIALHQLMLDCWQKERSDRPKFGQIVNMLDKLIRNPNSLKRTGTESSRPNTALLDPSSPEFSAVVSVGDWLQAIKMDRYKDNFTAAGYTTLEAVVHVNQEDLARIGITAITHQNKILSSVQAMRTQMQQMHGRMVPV
Chain of Ephrin type-A receptor 5 (Homo sapiens) (P54756 whole entry): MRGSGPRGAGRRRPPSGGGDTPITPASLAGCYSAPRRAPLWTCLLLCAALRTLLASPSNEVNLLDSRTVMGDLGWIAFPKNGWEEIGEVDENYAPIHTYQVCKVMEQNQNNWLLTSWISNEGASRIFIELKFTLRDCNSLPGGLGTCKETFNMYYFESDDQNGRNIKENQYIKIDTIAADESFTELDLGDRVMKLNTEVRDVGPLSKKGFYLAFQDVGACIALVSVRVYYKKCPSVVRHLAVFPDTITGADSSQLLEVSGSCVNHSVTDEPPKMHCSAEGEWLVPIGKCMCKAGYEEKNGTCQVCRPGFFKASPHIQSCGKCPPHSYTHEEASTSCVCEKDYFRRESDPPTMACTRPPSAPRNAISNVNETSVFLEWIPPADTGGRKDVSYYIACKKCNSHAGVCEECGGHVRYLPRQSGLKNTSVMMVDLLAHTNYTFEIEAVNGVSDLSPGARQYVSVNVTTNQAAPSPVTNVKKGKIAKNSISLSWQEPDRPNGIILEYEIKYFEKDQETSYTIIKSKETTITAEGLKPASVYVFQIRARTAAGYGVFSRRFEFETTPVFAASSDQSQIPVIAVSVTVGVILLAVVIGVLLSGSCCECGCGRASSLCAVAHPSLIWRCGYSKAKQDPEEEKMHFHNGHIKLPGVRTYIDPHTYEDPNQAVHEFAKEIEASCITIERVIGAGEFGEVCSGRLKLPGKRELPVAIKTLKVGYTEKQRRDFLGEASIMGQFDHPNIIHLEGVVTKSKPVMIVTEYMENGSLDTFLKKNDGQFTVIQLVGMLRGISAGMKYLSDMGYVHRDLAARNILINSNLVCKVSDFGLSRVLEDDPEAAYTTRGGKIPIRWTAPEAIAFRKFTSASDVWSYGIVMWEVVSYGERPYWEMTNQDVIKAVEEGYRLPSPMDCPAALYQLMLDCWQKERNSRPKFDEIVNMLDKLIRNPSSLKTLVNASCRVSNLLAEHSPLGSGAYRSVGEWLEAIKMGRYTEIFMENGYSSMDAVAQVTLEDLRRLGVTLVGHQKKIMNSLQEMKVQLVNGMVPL

By residual activity is commonly meant the signal under treatment as a percentage of the control signal. Consider `CC#CC(=O)Nc1cc2c(Nc3ccc(F)c(Cl)c3)ncnc2cn1`, for which the residual activity in [1] came out at 92%; in experiment [2] it was 118%; in experiment [3] it was 91%; in experiment [4], 102%; in experiment [5], 97%; in experiment [6], 96%. Further, the residual activity in [7] is 91%; in experiment [8], 104%; in experiment [9], 93%; in experiment [10] it was 96%.
